# Assay results as given in the supplement of paper PMC8728848.
# This excerpt belongs to a sample that is enriched for the strongest signals.
# B1: SefD (Salmonella enterica), Q9L6K6 (protein)
# chain: GAYIIRGQNNSAHKLRIRIGGEDWQPDNSGIGMVSHSDFTNEFNIYYFGNGDIPVDTYLISIYATEIEL
# Key:
# Assay in all cases: glycan array binding signal (z-score within array); higher = stronger binding
# Settings in all cases: glycan notation: IUPAC condensed, linker removed
# [1] = target: Fuc(a1-2)Gal(b1-3)[Fuc(a1-4)]GlcNAc(b1-2)Man(a1-3)[Fuc(a1-2)Gal(b1-3)[Fuc(a1-4)]GlcNAc(b1-2)Man(a1-6)]Man(b1-4)GlcNAc(b1-4)GlcNAc
# Method in brief: (§1)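 Glycan array data came from 3228 arrays in the Consortium for Functional Glycomics database, and only arrays with an available protein sequence were kept. Glycan names were put into IUPAC-condensed notation, and columns mapping to the same glycan were averaged. The binding signal is a within-array Z-score, averaged across arrays of one protein sequence run at different concentrations or buffers and across linkers. A negative Z-score can be read as non-binding.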
# [2] = target: Fuc(a1-2)Gal(b1-3)[Fuc(a1-4)]GlcNAc(b1-3)[Gal(b1-4)GlcNAc(b1-6)]Gal(b1-4)Glc
# Method in brief: as §1
# [3] = target: Fuc(a1-2)Gal(b1-4)GlcNAc(b1-3)Gal(b1-4)GlcNAc(b1-3)Gal(b1-4)GlcNAc
# Method in brief: as §1
# [4] = target: Fuc(a1-2)[Gal(a1-3)]Gal(b1-4)GlcNAc(b1-2)Man(a1-3)[Fuc(a1-2)[Gal(a1-3)]Gal(b1-4)GlcNAc(b1-2)Man(a1-6)]Man(b1-4)GlcNAc(b1-4)[Fuc(a1-6)]GlcNAc
# Method in brief: as §1
# [5] = target: Fuc(a1-2)[Gal(a1-3)]Gal(b1-4)[Fuc(a1-3)]GlcNAc
# Method in brief: as §1
# [6] = target: Fuc(a1-3)[Gal(b1-4)]Glc6S
# Method in brief: as §1
# [7] = target: Fuc(a1-3)[Gal(b1-4)]GlcNAc(b1-4)Gal(b1-4)[Fuc(a1-3)]GlcNAc(b1-4)Gal(b1-4)[Fuc(a1-3)]GlcNAc
# Method in brief: as §1
# Fuc(a1-4)GlcNAc = target: Fuc(a1-4)GlcNAc
# Method in brief: as §1
# [8] = target: Gal(a1-4)Gal(b1-3)GlcNAc(b1-2)Man(a1-3)[Gal(a1-4)Gal(b1-3)GlcNAc(b1-2)Man(a1-6)]Man(b1-4)GlcNAc(b1-4)GlcNAc
# Method in brief: as §1
# Gal(a1-4)Gal(b1-4)Glc = target: Gal(a1-4)Gal(b1-4)Glc
# Method in brief: as §1
# Gal(b1-3)Gal(b1-4)GlcNAc = target: Gal(b1-3)Gal(b1-4)GlcNAc
# Method in brief: as §1
# [9] = target: Gal(b1-4)GlcNAc(b1-2)[Gal(b1-4)GlcNAc(b1-6)]Man(a1-6)[Gal(b1-4)GlcNAc(b1-2)Man(a1-3)]Man(b1-4)GlcNAc(b1-4)GlcNAc
# Method in brief: as §1
# [10] = target: Gal(b1-4)GlcNAc(b1-3)[Gal(b1-4)GlcNAc(b1-6)]Gal(b1-4)GlcNAc
# Method in brief: as §1
# [11] = target: Gal(b1-4)GlcNAc(b1-3)[Gal(b1-4)GlcNAc(b1-6)]GalNAc
# Method in brief: as §1
# Gal6S(b1-4)Glc6S = target: Gal6S(b1-4)Glc6S
# Method in brief: as §1
# [12] = target: GalNAc(a1-3)Fuc(a1-2)Gal(b1-4)GlcNAc(b1-3)[GalNAc(a1-3)Fuc(a1-2)Gal(b1-4)GlcNAc(b1-6)]GalNAc
# Method in brief: as §1
# [13] = target: GalNAc(b1-3)Gal(a1-6)Gal(b1-4)Glc
# Method in brief: as §1
# GalNAc(b1-3)GalNAc = target: GalNAc(b1-3)GalNAc
# Method in brief: as §1
# [14] = target: Glc(a1-6)Glc(a1-6)Glc(a1-6)Glc
# Method in brief: as §1
# GlcA(b1-3)Gal = target: GlcA(b1-3)Gal
# Method in brief: as §1
# [15] = target: GlcNAc(b1-3)Gal(b1-3)GalNAc
# Method in brief: as §1
# GlcNAc(b1-3)GalNAc = target: GlcNAc(b1-3)GalNAc
# Method in brief: as §1
# [16] = target: GlcNAc(b1-3)[GlcNAc(b1-6)]GalNAc
# Method in brief: as §1
# GlcNAc(b1-4)GlcNAc = target: GlcNAc(b1-4)GlcNAc
# Method in brief: as §1
# GlcNAc3Prop(b1-4)GlcNAc = target: GlcNAc3Prop(b1-4)GlcNAc
# Method in brief: as §1
# [17] = target: Man(a1-2)Man(a1-3)[Man(a1-2)Man(a1-6)]Man(a1-6)[Man(a1-2)Man(a1-2)Man(a1-3)]Man(b1-4)GlcNAc(b1-4)GlcNAc
# Method in brief: as §1
# [18] = target: Neu5Ac(a2-3)Gal(b1-3)GalNAc(b1-4)[Neu5Ac(a2-3)]Gal(b1-4)Glc
# Method in brief: as §1
# [19] = target: Neu5Ac(a2-3)Gal(b1-3)GlcNAc
# Method in brief: as §1
# [20] = target: Neu5Ac(a2-3)Gal(b1-3)GlcNAc6S
# Method in brief: as §1
# [21] = target: Neu5Ac(a2-3)Gal(b1-3)[Neu5Ac(a2-6)]GalNAc
# Method in brief: as §1
# [22] = target: Neu5Ac(a2-3)Gal(b1-4)GlcNAc(b1-6)[Gal(b1-3)]GalNAc
# Method in brief: as §1
# [23] = target: Neu5Ac(a2-3)Gal(b1-4)[Fuc(a1-3)]GlcNAc(b1-3)GalNAc
# Method in brief: as §1
# [24] = target: Neu5Ac(a2-3)Gal(b1-4)[Fuc(a1-3)]GlcNAc(b1-6)[Gal(b1-3)]GalNAc
# Method in brief: as §1
# [25] = target: Neu5Ac(a2-6)Gal(b1-4)GlcNAc(b1-2)Man(a1-6)[GlcNAc(b1-2)Man(a1-3)]Man(b1-4)GlcNAc(b1-4)GlcNAc
# Method in brief: as §1
# [26] = target: Neu5Ac(a2-6)GlcNAc(b1-4)GlcNAc(b1-4)GlcNAc
# Method in brief: as §1
# [27] = target: Neu5Ac(a2-8)Neu5Ac(a2-3)Gal(b1-4)Glc
# Method in brief: as §1
# [28] = target: Neu5Ac(a2-8)Neu5Ac(a2-3)[Gal(b1-3)GalNAc(b1-4)]Gal(b1-4)Glc
# Method in brief: as §1
binder,measurement,setting,value
B1,glycan array binding signal (z-score),[1],-0.362
same,glycan array binding signal (z-score),[2],5.83
same,glycan array binding signal (z-score),[3],-0.043
same,glycan array binding signal (z-score),[4],-0.413
same,glycan array binding signal (z-score),[5],-0.401
same,glycan array binding signal (z-score),[6],-0.328
same,glycan array binding signal (z-score),[7],-0.46
same,glycan array binding signal (z-score),Fuc(a1-4)GlcNAc,2.37
same,glycan array binding signal (z-score),[8],-0.091
same,glycan array binding signal (z-score),Gal(a1-4)Gal(b1-4)Glc,-0.442
same,glycan array binding signal (z-score),Gal(b1-3)Gal(b1-4)GlcNAc,2.24
same,glycan array binding signal (z-score),[9],0.127
same,glycan array binding signal (z-score),[10],-0.614
same,glycan array binding signal (z-score),[11],-0.441
same,glycan array binding signal (z-score),Gal6S(b1-4)Glc6S,-0.435
same,glycan array binding signal (z-score),[12],5.38
same,glycan array binding signal (z-score),[13],-0.631
same,glycan array binding signal (z-score),GalNAc(b1-3)GalNAc,-0.05
same,glycan array binding signal (z-score),[14],-0.319
same,glycan array binding signal (z-score),GlcA(b1-3)Gal,-0.456
same,glycan array binding signal (z-score),[15],-0.29
same,glycan array binding signal (z-score),GlcNAc(b1-3)GalNAc,-0.427
same,glycan array binding signal (z-score),[16],-0.43
same,glycan array binding signal (z-score),GlcNAc(b1-4)GlcNAc,0.15
same,glycan array binding signal (z-score),GlcNAc3Prop(b1-4)GlcNAc,6.32
same,glycan array binding signal (z-score),[17],-0.324
same,glycan array binding signal (z-score),[18],-0.395
same,glycan array binding signal (z-score),[19],-0.336
same,glycan array binding signal (z-score),[20],-0.237
same,glycan array binding signal (z-score),[21],2.7
same,glycan array binding signal (z-score),[22],3.13
same,glycan array binding signal (z-score),[23],11.3
same,glycan array binding signal (z-score),[24],-0.092
same,glycan array binding signal (z-score),[25],-0.228
same,glycan array binding signal (z-score),[26],-0.293
same,glycan array binding signal (z-score),[27],0.431
same,glycan array binding signal (z-score),[28],0.969
